Screening data (PubChem BioAssay)
GRP78 ERSR act = induces the endoplasmic reticulum stress response in human glioma cells. U87-MG GRP78 promoter luciferase reporter, 16 h. Potency, µM, inactives show at the top dose activation, actives largely listed as activators. actives 0.02% (n = 420,000). AID 602332; active = well fitted activation curve with a large enough effect; note: potency is the fitted concentration of half-maximal effect; series mostly up to about 76 µM; % of control where 0% means no effect; nearly all actives have a fitted effect of over 35% in size
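Stably transfected U87-MG human glioma cells carrying a GRP78-based luminescent sensor were seeded at 1000 cells/well, pin-dosed with compounds and incubated 16 h. Luciferase reagent was then added, and end-point luminescence was read after 10 min at room temperature.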
D1 ag = agonists of human D1 dopamine receptor. P21728. HEK293 T-REx D1 cells, calcium flux, agonist mode. activation, % at 2 µM. actives 1% (n = 360,000). AID 504660; note: 0% is about no effect
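Tetracycline-induced HEK293 TREx D1 cells, force-coupled to calcium signalling, were dye-loaded with a no-wash calcium kit. Compound was pin-added after a 10 s baseline. Fluorescence was read kinetically at 1 cycle/s for 180 s, with calcium rises flagged as agonism.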
D1 PAM = potentiators of human D1 dopamine receptor. HEK293 TREx D1 cells, calcium flux, dopamine EC20 potentiation. AID 504651. potentiation, % at 10 µM. actives 0.036% (n = 360,000); in the data active = potentiation above about 30%; note: 0% is about no effect
TRHR PAM = allosterically enhances the human TRH receptor. actives 0.66% (n = 360,000). enhancement, % at 2 µM. TRHR cells, fluo-8 calcium fluorescence, EC20 TRH enhancement. P34981. AID 493056; in the data active = enhancement above about 30%; note: 0% is about no effect
Target sequence (P34981 whole entry, looked up): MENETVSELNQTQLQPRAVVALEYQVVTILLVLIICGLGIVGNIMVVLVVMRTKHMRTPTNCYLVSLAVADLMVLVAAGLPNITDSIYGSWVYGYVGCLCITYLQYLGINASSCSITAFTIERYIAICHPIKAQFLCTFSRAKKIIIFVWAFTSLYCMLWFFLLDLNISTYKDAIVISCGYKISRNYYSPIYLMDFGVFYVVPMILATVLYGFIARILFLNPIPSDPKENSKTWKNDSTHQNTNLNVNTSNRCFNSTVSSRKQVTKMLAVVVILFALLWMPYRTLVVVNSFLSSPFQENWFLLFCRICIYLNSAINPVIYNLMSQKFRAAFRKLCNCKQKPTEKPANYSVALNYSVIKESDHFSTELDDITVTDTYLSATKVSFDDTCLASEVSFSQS
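Enhancer read-out: after compound pinning and an initial kinetic agonist-mode read, an EC20 of TRH (10 nM final) was injected and fluo-8 calcium signal (Ex 480/Em 530) followed at 1 s/cycle for 100 cycles in TRHR-expressing cells.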
D1 antagonist = human D1 dopamine receptor antagonism; P21728; HEK293 TREx D1 cells, calcium flux, dopamine EC80; active compounds read low; activity change, negative = inhibition, % at 10 µM; actives 3.2% (n = 360,000); AID 504652; in the data active = activity change below about -30%; note: % is set by controls: 0 for no effect and ±100 for the full control effect
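Kinetic fluorescence of a calcium dye serves as the read-out. D1-expressing Hek293 Trex cells, induced overnight at 30 C, are exposed to compound for 180 s before an EC80 dopamine addition, then read 180 s further.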
TRHR ag = TRH receptor (human) agonism; AID 493084; actives 0.18% (n = 360,000); activation, % at 2 µM; P34981; TRHR cells, calcium flux fluo-8, FDSS agonist mode; note: 0% is about no effect
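Fluo-8-loaded TRHR cells; 10 s baseline, compound added, kinetic Ca2+ fluorescence read 1/s, agonist mode.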
Active calls of the source: *; x = no result shown; ! = not active in a repeat. Shown are actives, neighbours in structure and some others; about 4% of the full set was active somewhere. Cut-off read from the data, not from the text of the source, unless noted: active = activation above about 30%; inactive = the rest.

SMILES | GRP78 ERSR act | D1 ag | D1 PAM | TRHR PAM | D1 antagonist | TRHR ag
CCC1(C2CCN(C(=O)c3ccc(C)cc3C)CC2)NC(=O)N(CCc2scnc2C)C1=O (stereo not given) | -3% | x | x | x | x | x
CCCc1cc(=O)n2[nH]c(NCc3c(Cl)cccc3Cl)nc2n1 | -1% | 0 | 4 | 4 | -5 | 0
COc1cccc(NC(=O)CN2C(=O)NC3(CCCCCC3)C2=O)c1 | 0% | x | x | x | x | x
O=C(Nc1cccc(F)c1)c1ccccc1 | 5% | 1 | -8 | 4 | -2 | 1
COc1ccc(CNCCNC(=O)c2nonc2N)cc1OC | -2% | -1 | -7 | -3 | 8 | 0
O=C(O)CCCC(=O)N1CCN(c2ncccn2)CC1 | -1% | 2 | -10 | -2 | -36* | 0
CCN1CCCC1CNC(=O)c1cnn(-c2nccc(-c3cc(OC)ccc3OC)n2)c1C (stereo not given) | -6% | x | x | x | x | x
COc1ccc(-c2cc(C(=O)Nc3c(C(=O)c4ccc(C)cc4)oc4ccccc34)no2)cc1 | -3% | 0 | 0 | -2 | -8 | -1
COc1ccc2nc(NC(=O)C3CSC4(C)CCC(=O)N34)sc2c1 (stereo not given) | -2% | 0 | -5 | -1 | 1 | -1
CCN1CCN(c2ccc(S(=O)(=O)N3CCCCC3)cc2NC(=O)Cc2ccc(Cl)c(Cl)c2)CC1 | -5% | 101* | -1 | -3 | -55* | 5
COC(=O)C/C=C\[C@@H](C)[C@@H](/C=N\O[C@@H]1O[C@H](COC(C)=O)[C@H](OC(C)=O)[C@H](OC(C)=O)[C@H]1OC(C)=O)OC | -2% | x | x | x | x | x
O=C(CSCc1ccc(F)cc1)N1CCc2c([nH]c3ccccc23)C1c1ccc(Cl)cc1 (stereo not given) | -3% | 2 | -1 | 2 | -31* | 0
C=CC(C1=CC(=O)C(OC)=CC1=O)c1ccccc1 (stereo not given) | -4% | x | x | x | x | x
O=C1CCc2cc(S(=O)(=O)Nc3ccccc3F)ccc2N1 | 2% | 2 | 4 | -5 | -42* | 0
Cc1ccc(Cn2c(=N)n(CC(O)COc3ccccc3)c3ccccc32)cc1 (stereo not given) | -8% | 42* | -8 | 6 | -17 | 1
CCN(CC)c1ccc2cc(-c3nc(-c4cccs4)no3)c(=O)oc2c1 | 1% | 278* | -4 | 13 | -28 | 124*
COc1cccc(NC(=O)c2ccc(S(=O)(=O)NCc3cccnc3)cc2)c1 | -2% | 5 | -6 | 1 | -19 | 0
O=C(O)CN1C(=O)NC2(CCCc3ccccc32)C1=O (stereo not given) | -5% | 0 | -6 | 2 | -1 | 1
O=S(=O)(c1ccc(Br)cc1)N1CCN(S(=O)(=O)c2ccc3c(c2)OCCO3)CC1 | x | 0 | 0 | 5 | 14 | 0
O=C(NCC1CCCCC1)c1cc(Br)ccc1Cl | 0% | -1 | 1 | -3 | -32* | 1
CCOC(=O)c1c(C)sc(-c2c(-c3ccccc3)[nH]c3[nH]c(=O)[nH]c(=O)c23)c1O | 0% | 39* | 0 | 0 | -2 | -1
Cn1c(SCCOc2ccccc2)nnc1-c1ccc(NC(=O)CCc2ccccc2)cc1 | -2% | x | x | x | x | x
COC(=O)c1cc(NC(=O)c2ccc(OC)cc2)c(=O)oc1C | 2% | 0 | 4 | 1 | -7 | 1
COc1ccc2c(c1)OC(C)CN(CC(=O)NCc1cn[nH]c1-c1ccc(F)cc1)C2 (stereo not given) | -1% | x | x | x | x | x
Cc1nn(-c2ccccc2)c(C)c1/C=N/NC(=O)c1cc(-c2cccs2)[nH]n1 | -3% | 2 | -13 | 4 | -87* | 1
SMILES | GRP78 ERSR act | D1 ag | D1 PAM | TRHR PAM | D1 antagonist | TRHR ag
CCOC(=O)C1CCN(CCC(=O)Nc2ccc(Br)c(C)c2)CC1 | -3% | 136*! | -6 | 20 | 4 | 2
CCCSc1nc2c(c(=O)[nH]1)C(c1ccc(F)cc1F)CC(=O)N2 (stereo not given) | -3% | 37* | 2 | -10 | -1 | 0
Nc1nonc1N/N=C/c1c(O)ccc2ccccc12 | 6% | 31* | -9 | 4 | -22 | 1
O=C(NCCC1=CCCCC1)c1ccc(Br)o1 | 2% | 0 | -7 | -4 | 6 | 0
COc1ccc(NC(=O)c2c(NC(=O)COc3ccccc3)sc3c2CCCCC3)cc1 | -3% | -1 | 3 | -6 | -37* | 0
O=C(NCCN1CCN(c2ccccc2Cl)CC1)Nc1ccccc1 | -4% | -1 | -7 | -2 | -8 | 0
COCCNC(=O)c1cccc(OC2CCN(Cc3ccc(C(C)C)cc3)CC2)c1 | -3% | 6 | -16 | -7 | -6 | 0
COc1ccc(NS(=O)(=O)c2ccc3c(c2)CCN3C(=O)C2CC2)cc1OC | -2% | 17 | -3 | -5 | -33* | 0
O=C(NCCC(=O)N1CCN(c2ncccn2)CC1)c1ccccc1 | 3% | 1 | -1 | -4 | -33* | 0
COc1cccc(NC(=O)Cc2c(O)c3ccccc3[nH]c2=O)c1 | 2% | 1 | -12 | 31* | 0 | 1
COc1ccccc1OCCNC(=O)c1ccc(C)c(S(=O)(=O)N2CCOCC2)c1 | -2% | 30* | -7 | 13 | -6 | 0
C=CCNC(=O)CSc1nnc(-c2ccc(S(=O)(=O)N3CCCC3)cc2)n1C | -6% | 6 | x | -3 | -5 | -1
COc1ccc(NC(=O)c2cccc3c(=O)c4c([nH]c23)CCCC4)cc1 | -2% | 7 | -4 | -2 | -33* | 0
Cc1ccc(-n2ncc3c(N4CCN(Cc5ccccc5)CC4)ncnc32)cc1Cl | -2% | -3 | -1 | -4 | 11 | 0
N#Cc1c(-c2ccccc2Cl)noc1/C=C/Nc1ccc(C(=O)O)cc1 | -3% | 4 | -1 | -4 | 10 | 0
CCCCOc1ccc(S(=O)(=O)Nc2cccnc2)cc1 | 0% | 23 | -1 | -3 | -37* | 1
Cc1ccc(C(C)NC(=O)/C(C#N)=C\c2c(C)[nH]c3ccccc23)cc1 (stereo not given) | 3% | 48* | 11 | 7 | -1 | 0
COc1ccc(NC(=O)N(C)C[C@H]2Oc3ncc(Br)cc3C(=O)N([C@H](C)CO)C[C@@H]2C)cc1 | 1% | x | x | x | x | x
Cc1c(-n2cc(C(=O)c3cc(F)ccc3O)cc(C#N)c2=O)c(=O)n(-c2ccccc2)n1C | -2% | 15 | 3 | -3 | -2 | 22
Cc1nc(N2CCOCC2)nc(Oc2ccccc2)c1[N+](=O)[O-] | -2% | 5 | -3 | -1 | 19 | 0
Cc1ccc(C(=O)CC2(O)C(=O)N(Cc3ccccc3)c3ccccc32)c(C)c1 (stereo not given) | -2% | 58* | 12 | 0 | -15 | 0
CCCCn1cc(S(=O)(=O)c2ccc(CC)cc2)c(=O)c2cc(F)c(N3CCCC(C)C3)cc21 (stereo not given) | -2% | 2 | 0 | 39* | 17 | -1
C/C(CCN1CCCc2nc(C)c(C)cc21)=N\O[C@@H](C)c1cn([C@@H]2COC[C@@H]2O)nn1 | -5% | x | x | x | x | x
